# Compounds with a hit are over-represented: about 7.4% of the library has one in this group of screens.
# SNCA expr inhib = Primary qHTS assay for inhibitors of alpha-synuclein gene (SNCA) expression. HEK-293 SNCA-luciferase knock-in, luminescence, 24 h. hit rate 0.17% among 140,000. Potency, µM (titrated, usually from 57.2 µM), for inactives: at the top dose activity change, negative = inhibition, hits mostly inhibitors;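 also: plate controls were DMSO cells for no effect and cell-free wells for full effect; nearly all actives have a fitted effect of over 45% in size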
# HEK cytotox = Cytotoxic Profiling in HEK 293 Cell Line of Diverse Libraries Using Quantitative High-Throughput Screening. HEK 293 viability, ATP luminescence (CellTiter-Glo), 48-72 h. hit rate 6.6% among 94,000. Potency, µM (highest dose often 115 µM), for the others: at the highest dose activity change, negative = cytotoxicity, actives largely listed as inhibitors. AID 1345083, 2018; also: nearly all actives have a fitted effect of over 60% in size
#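 Cytotoxicity was scored by loss of ATP-coupled luminescence (CellTiter-Glo) in HEK 293 cells. Compound treatment ran 48 or 72 hr at 37 degree Celsius, 5% CO2, 95% humidity.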
# NIH3T3 tox = Cytotoxic Profiling in NIH 3T3 Cell Line of Diverse Libraries Using Quantitative High-Throughput Screening; hit rate 4.3% among 94,000; NIH 3T3 viability, CellTiter-Glo ATP luminescence, 48-72 h; Potency, µM (doses to about 96.7 µM), without a hit: top-dose activity change, negative = cytotoxicity, most hits filed as inhibitors; AID 1345082, 2018; also: nearly all actives have a fitted effect of over 55% in size
#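 Cytotoxicity is measured as loss of cellular ATP: NIH 3T3 cells (400/well) are exposed to compound for 48 or 72 hr at 37 °C, then CellTiter-Glo luminescence is imaged after 10 min at room temperature.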
# SNCA viab count = GF-AFC viability counterscreen for inhibitors of alpha-synuclein gene (SNCA) expression. Potency, µM (series often up to 57.1 µM), inactives show top-dose activity change, negative = cytotoxicity, most hits filed as cytotoxic. hit rate 0.12% among 150,000. HEK-293-SNCA-luc viability, GF-AFC fluorescence, 24 h. AID 1671193, 2021;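 also: 0% = DMSO-treated cells and -100% = medium-only wells without cells; nearly all actives have a fitted effect of over 30% in size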
#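 HEK-293-SNCA-luc cells (1500/well) plated 24 h, then exposed 24 h to a dilution series; GF-AFC added 30 min at 37C, fluorescence 405/540 nm; normalised to medium-only and DMSO wells, Hill fit.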
# hNpr1 antagonist = Natriuretic polypeptide receptor (hNpr1) antagonism - Primary qHTS; HEK293 hNpr1 GloSensor cGMP, ANP-stimulated luminescence; AID 1347048, 2019; Potency, µM (titrated, usually from 46.3 µM), for inactives: at the highest dose activity change, negative = inhibition, most hits filed as inhibitors; hit rate 1.6% among 76,000; Atrial natriuretic peptide receptor 1 (Homo sapiens), P16066; calls by dose curve; also: nearly all actives have a fitted effect of over 60% in size
#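 Compound pre-incubated 30 min at room temperature on GloSensor-loaded HEK293 cells stably carrying hNpr1 and the pGS-40F cGMP biosensor. Stimulation uses hNppA at 0.1 nM final; luminescence is taken at baseline and 20 min post-agonist.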
# Luciferase inh = Firefly luciferase inhibition profiling of diverse chemical library using quantitative high-throughput screening. Luciferin 4-monooxygenase (Photinus pyralis), P08659. hit rate 2.5% among 76,000. Potency, µM (series often up to 115 µM), most hits filed as inhibitors. purified P. pyralis luciferase, luminescence, biochemical; also: nearly all actives have a fitted effect of over 65% in size
# Target sequence (P08659 whole entry, looked up): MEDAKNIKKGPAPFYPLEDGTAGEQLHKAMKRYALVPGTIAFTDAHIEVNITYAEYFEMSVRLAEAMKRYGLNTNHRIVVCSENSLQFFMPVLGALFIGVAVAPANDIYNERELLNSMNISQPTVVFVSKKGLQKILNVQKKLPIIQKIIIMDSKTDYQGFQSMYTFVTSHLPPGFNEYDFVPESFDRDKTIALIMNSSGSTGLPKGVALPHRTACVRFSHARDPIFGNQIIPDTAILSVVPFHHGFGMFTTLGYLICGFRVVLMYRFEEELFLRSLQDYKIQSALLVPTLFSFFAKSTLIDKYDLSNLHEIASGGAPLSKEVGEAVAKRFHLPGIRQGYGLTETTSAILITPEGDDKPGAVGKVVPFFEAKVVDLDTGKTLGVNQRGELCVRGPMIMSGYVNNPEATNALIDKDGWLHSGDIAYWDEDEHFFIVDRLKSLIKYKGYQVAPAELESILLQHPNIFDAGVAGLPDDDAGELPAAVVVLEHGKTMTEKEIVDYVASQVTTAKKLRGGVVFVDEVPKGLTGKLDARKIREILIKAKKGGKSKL
#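 Luminescence read by CCD imaging after purified firefly luciferase (10nM final) was added to substrate buffer holding 10uM D-luciferin and 10uM ATP, pH 7.5, pre-dosed with compound.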
# * hit, by the source's call; i = inactive; ? = inconclusive; / = no result shown; [ ] = dose if it differs, or a comment. Unless noted, calls follow the shape of the dose curve; as a rule, active = well fitted curve in the direction sought with a large enough effect; inconclusive = small, poorly fitted or top-dose-only effect, or another doubt; inactive = no such curve, though single readings can be large; an effect the other way counts as inactive or inconclusive. Unless noted, % is scaled to controls: 0 for no effect and ±100 for the full control effect; potency is read from the fitted curve at half-maximal effect.
SMILES,SNCA expr inhib,HEK cytotox,NIH3T3 tox,SNCA viab count,hNpr1 antagonist,Luciferase inh
Cc1cnc(C2CN(C(=O)C(C)c3ccccc3)C2)n1Cc1ccccc1 (stereo not given),1%,-27%,-25%,1%,/,/
COc1ccccc1-c1ccc(CN2CC3CCC(C2)N3c2ccc(C(F)(F)F)cc2)cc1,5%,-22%,-11%,-6%,/,/
COc1ccc(NC(=O)O[C@@H]2CO[C@H]3[C@@H]2OC[C@@H]3Nc2nccc(-c3cccs3)n2)cc1,35%,0%,-1%,-1%,6%,?
COc1ccccc1Cn1c(=O)c(C(=O)NCCc2ccc(F)cc2)nc2cccnc21,-18%,?,?,-7%,/,/
O[C@H]1CC[C@@H](Cc2cc(-c3ccccc3)on2)O[C@@H]1CNC1CCCCC1,24%[87.6 µM],100µM*,?,-10%[87.6 µM],-22%[70.6 µM],i
COCCn1c(=O)n([C@H]2CCCN(C(=O)c3nn(C)c4ccccc34)C2)c2ncccc21,10%,?,-23%,11%,10%,i
Cc1cccc(-c2cccc(CN3CCC(NC(=O)Cc4cccc(Cl)c4)CC3)c2)c1,?,20µM*,14µM*,?,/,/
O=C1NC(=NC2CCCCC2)C2(CCN(Cc3ccccc3)C2)N1c1cc(F)cc(F)c1 (stereo not given),?,?,32µM*,?,/,/
Cc1noc2c(NCCN(C)C)cc(-c3ccc(F)cc3)nc12,-20%[87.6 µM],?,40µM*,-6%[87.6 µM],1%[70.6 µM],i
Cc1ccc(C)c(C(=O)N[C@@H]2CN(Cc3ccccn3)C[C@H]2CN(C)C)c1,10%,79µM*,-3%,-4%,-4%,i
COc1cccc(NC(=O)c2cc(-c3ccccc3C(F)(F)F)nc3c2cnn3C)c1,/,22µM*,?,/,/,/
O=C(NC1CCN(c2cc(-c3ccc(F)cc3)[nH]n2)C1)c1ccc2[nH]ccc2c1 (stereo not given),?,?,?,8%,-8%,i
O=C(C1CCCN1C(=O)c1ccc(C(F)(F)F)cc1)N1CCC(N2CCCC2=O)CC1 (stereo not given),22%,-1%,-16%,2%,/,/
Cc1cc(C)cc(-c2ccc(CN3CCCC(N[S+](=O)([O-])c4cccc(C(F)(F)F)c4)C3)cc2)c1 (stereo not given),?,?,32µM*,-12%,/,/
O=C(NCCc1ccccc1)c1nc2sccn2c1-c1ccc(F)cc1,3%,?,?,-24%,/,/
O=C(CN1C(=O)C(c2ccccc2)=NC12CCCC2)Nc1cccc(C(F)(F)F)c1,-26%,-22%,-21%,-12%[12.5 µM],-14%,i
CC(C)Cn1c(=O)c(C(=O)N2CCCC2)nc2cccnc21,16%[87.6 µM],-4%[172 µM],4%[138 µM],0%[87.6 µM],/,/
Cn1nc(C2CC2)n(C2CCN(C(=O)CCCc3ccccc3)CC2)c1=O,11%,-14%,-27%,10%,/,/
Cc1ccc2c(n1)OC(COc1ccccc1)CN(Cc1cccc(F)c1)C2=O (stereo not given),?,?,?,-11%[23.9 µM],/,/
CC1=C[C@@H](CNC(=O)C(C)(C)C)[C@H](C(C)C)C[C@H]1Cc1nnc(-c2ccccc2F)o1,?,32µM*,?,?,-27%[70.6 µM],i
CC1Oc2ccc(NC(=O)Nc3ccccc3)cc2CN(Cc2ccccc2)C1=O (stereo not given),53%,45µM*,35µM*,-11%,?,?
COc1ncc(CN2CCc3c(n(Cc4cccnc4)n(-c4ccccc4)c3=O)C2)cn1,34%[87.6 µM],-22%[172 µM],?,7%[87.6 µM],-2%[70.6 µM],i
COCc1ccc2c(c1)c(OC(C)(C)C(=O)NCC1CCOCC1)nn2Cc1cccnc1,23%,i,40µM*,3%,5%,i
COc1ccc(OC)c(NC(=O)C2CCc3nc(N4CCN(C(C)=O)CC4)sc3C2)c1 (stereo not given),7%,?,-26%,-3%,-18%,i
